# In the library only some 11% were active in any assay of this set; here they are far more common.
# 3T3 cytotox – Cytotoxic Profiling in NIH 3T3 Cell Line of Diverse Libraries Using Quantitative High-Throughput Screening; AID 1345082, 2018; Potency, µM (doses to about 96.7 µM), for the others: top-dose activity change, negative = cytotoxicity, usual class: inhibitors; hit rate 4.3% among 94,000; NIH 3T3 viability, CellTiter-Glo ATP luminescence, 48-72 h; note: % is set by controls: 0 for no effect and ±100 for the full control effect; nearly all actives have a fitted effect of over 55% in size
#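 ATP-dependent luminescence (CellTiter-Glo) served as the viability signal for NIH 3T3 cells treated with compound for 48 or 72 hr at 37 °C.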
# HEK293 tox – Cytotoxic Profiling in HEK 293 Cell Line of Diverse Libraries Using Quantitative High-Throughput Screening; HEK 293 viability, ATP luminescence (CellTiter-Glo), 48-72 h; Potency, µM (series often up to 115 µM), for inactives: at the top dose activity change, negative = cytotoxicity, most hits filed as inhibitors; hit rate 6.6% among 94,000; AID 1345083, 2018; note: % is set by controls: 0 for no effect and ±100 for the full control effect; nearly all actives have a fitted effect of over 60% in size
#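 Viability of HEK 293 cells, plated at 250 cells/well, was judged by cellular ATP after compound treatment for 48 or 72 hr. Luminescence was imaged 10 min after CellTiter-Glo addition at room temperature.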
# FLuc inh-1 – Firefly luciferase inhibition profiling of diverse chemical library using quantitative high-throughput screening | hit rate 2.5% among 76,000 | Potency, µM (doses to about 115 µM), most hits filed as inhibitors | purified P. pyralis luciferase, luminescence, biochemical | AID 1347043, 2019; note: % is set by controls: 0 for no effect and ±100 for the full control effect; nearly all actives have a fitted effect of over 65% in size
# Target sequence (P08659 whole entry, looked up): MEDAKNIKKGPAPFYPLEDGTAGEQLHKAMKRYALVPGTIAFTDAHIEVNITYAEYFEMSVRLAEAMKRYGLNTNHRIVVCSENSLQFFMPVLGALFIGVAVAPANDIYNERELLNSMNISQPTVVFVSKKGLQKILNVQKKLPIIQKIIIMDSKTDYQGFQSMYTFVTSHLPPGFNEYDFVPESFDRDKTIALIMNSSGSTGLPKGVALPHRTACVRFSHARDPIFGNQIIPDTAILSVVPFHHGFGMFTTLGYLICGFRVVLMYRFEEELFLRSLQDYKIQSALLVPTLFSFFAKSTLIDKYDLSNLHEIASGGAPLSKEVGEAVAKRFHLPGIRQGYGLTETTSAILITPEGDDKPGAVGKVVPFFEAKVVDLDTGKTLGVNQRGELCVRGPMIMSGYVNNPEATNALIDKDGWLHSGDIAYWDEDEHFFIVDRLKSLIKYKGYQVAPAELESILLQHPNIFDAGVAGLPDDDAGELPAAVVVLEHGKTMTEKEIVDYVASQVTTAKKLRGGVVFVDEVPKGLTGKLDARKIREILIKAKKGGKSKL
#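 Purified P. pyralis luciferase (10nM final) in 50mM Tris acetate pH 7.5, 10mM Mg acetate, 0.01% Tween-20, 0.05% BSA with 10uM D-luciferin and 10uM ATP. Compounds titrated qHTS. Luminescence imaged on CCD.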
# NPR1 antag – Natriuretic polypeptide receptor (hNpr1) antagonism - Primary qHTS. HEK293 hNpr1 GloSensor cGMP, ANP-stimulated luminescence. Atrial natriuretic peptide receptor 1 (Homo sapiens), P16066. hit rate 1.6% among 76,000. Potency, µM (titrated, usually from 46.3 µM), for inactives: top-dose activity change, negative = inhibition, most hits filed as inhibitors; calls by dose curve; note: % is set by controls: 0 for no effect and ±100 for the full control effect; nearly all actives have a fitted effect of over 60% in size
#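 HEK293 cells stably expressing human Npr1 and cGMP GloSensor pGS-40F, loaded 2 h with 2% GloSensor reagent, given compound 30 min at room temperature. Luminescence read before and 20 min after 0.1 nM hNppA.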
# FLuc SDR -ATP – Firefly luciferase (FLuc-C-HiBiT) SDR gain of signal screen - without ATP; AID 1963318, 2024; Purified FLuc-C-HiBiT, Nano-Glo HiBiT luminescence, no ATP; Potency, µM (series often up to 32.7 µM), for the others: at the top dose activation (signal gain), hits mostly activators; shares compounds with FLuc inh-1; hit rate 7.8% among 1,300; note: nearly all actives have a fitted effect of over 55% in size
# FLuc SDR ATP – Firefly luciferase (FLuc-C-HiBiT) SDR gain of signal screen - plus ATP; shares compounds with FLuc inh-1; purified FLuc-C-HiBiT + ATP, HiBiT complementation luminescence; Potency, µM (titrated, usually from 32.7 µM), for the others: at the top dose activation (gain of signal), most hits filed as activators; hit rate 8.7% among 1,300; AID 1963319, 2024;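 note: signal reports ligand binding via conformational change of the enzyme rather than luciferase catalysis; % of control where 0% means no effect; nearly all actives have a fitted effect of over 55% in size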
# FLuc inh-2 – Firefly luciferase (FLuc-C-HiBiT) enzymatic inhibition screen - Functional assay; Potency, µM (top dose mostly 32.7 µM), inactives show at the top dose activity change, negative = inhibition, hits mostly inhibitors; hit rate 42% among 1,300; purified FLuc-C-HiBiT enzyme, luciferin luminescence; shares compounds with FLuc inh-1; note: % is set by controls: 0 for no effect and ±100 for the full control effect; nearly all actives have a fitted effect of over 70% in size
# An asterisk follows results filed as active; i = inactive; ? = inconclusive; nt = not tested or not shown; [ ] = another dose, or the depositor's remark. Unless noted, calls come from the whole dose curve; as a rule, active = well fitted curve in the direction sought with a large enough effect; inconclusive = small, poorly fitted or top-dose-only effect, or another doubt; inactive = no such curve, though single readings can be large; an effect the other way counts as inactive or inconclusive. Potency is the fitted concentration of half-maximal effect.
SMILES,3T3 cytotox,HEK293 tox,FLuc inh-1,NPR1 antag,FLuc SDR -ATP,FLuc SDR ATP,FLuc inh-2
CN1c2cc(C(=O)Nc3ccc(Cl)cc3)ccc2C(=O)N2CCCCC21 (stereo unspecified),?,?,?,0.0%,nt,nt,nt
COc1ccc(-c2nc3ccccc3s2)cc1NC(=O)COc1cccc(C)c1,nt,nt,nt,nt,14.8%,7.9%,-13.4%
Cc1ccc(C(=O)N2CCN(C(=O)c3nnn4c3COC(c3ccccc3)C4)CC2)c(C)c1 (stereo unspecified),?,?,i,?,nt,nt,nt
CN(C)C(=O)c1cc(-c2cc(Cl)cc(Cl)c2)c2nncn2n1,-0.5%[138 µM],i,nt,nt,nt,nt,nt
COCCN1CCC2(C1)CN(C)c1ccc(C(=O)Nc3ccc(F)cc3)cc12 (stereo unspecified),?,79.4µM*,2.82µM*,?,?,?,7.18µM*
Cc1cccc(CNC(=O)c2c(C)noc2-c2ccccc2Cl)c1,?,?,i,-3.0%,nt,nt,nt
COc1cccc(-c2noc(Nc3ccc4c(c3)OCCO4)n2)c1,-60.0%,?,0.316µM*,5.01µM*,?,?,1.57µM*
c1ccc(COc2ccc(CN3CCSCC3)cc2)nc1,i,?,10µM*,3.4%,21.1%,15.1%,?
COc1ccc(-c2noc(-c3ccc(C)cc3Cl)n2)cc1OC,nt,nt,nt,nt,20.4%,11.9%,?
CC1CCC(NC(=O)c2noc(-c3ccccc3F)n2)CC1 (stereo unspecified),-21.4%,-27.2%,8.91µM*,-10.4%,15.3%,19.0%,?
CC(C)(C)n1cc(-c2cc(C(=O)N3C[C@H]4CC[C@H]3C4)c3ccccc3n2)cn1,?,?,2.82µM*,-9.7%,?,?,7µM*
O=C(Cn1c(=O)c2c(n1Cc1ccccc1)CN(Cc1ccccc1)CC2)N1CCC(c2ccccc2)CC1,?,?,i,-1.4%,nt,nt,nt
CN1C[C@@H](NC(=O)CC(C)(C)CC(=O)O)C[C@H]1c1nc(-c2ccccc2)no1,-12.5%[174 µM],-4.7%[172 µM],?,8.4%[70.6 µM],nt,nt,nt
C[C@@H]1CN(c2nc(-c3ccccc3)no2)CC[C@@]1(O)C1CCC1,?,?,0.355µM*,5.62µM*,?,?,1.76µM*
CCc1ccc(C2=CC(c3cccc(C)c3)n3c(nc4ccccc43)N2)cc1 (stereo unspecified),nt,nt,nt,nt,11.1µM*,?,0.881µM*
COc1cccc(CC(=O)N2CCCC(CN3CCCC3)CC2)c1 (stereo unspecified),2.8%,-7.8%,i,-16.6%,nt,nt,nt
CC(=O)N1CCC(=O)N(Cc2ccccc2)Cc2cc(F)ccc21,?,-15.3%,nt,nt,nt,nt,nt
Cc1cc(C(=O)NCC2Cn3cccc3CN2C)nn1C (stereo unspecified),-0.4%,-7.5%,i,-2.0%,nt,nt,nt
CC(=O)N(C1CCOCC1)C1CCN(C(=O)c2ccc(C)s2)CC1,-21.5%,-16.4%,nt,nt,nt,nt,nt
CN1CCC2(CC1)CN(C(=O)CCc1ccccc1)Cc1ccccc1O2,-28.2%,?,i,-10.1%,nt,nt,nt
COc1cc(-c2ccnc3nc(C4CCC4)nn23)cc(OC)c1OC,?,?,i,7.0%,nt,nt,nt
Cn1c(C(=O)Nc2ccc3c(c2)OCO3)cc2c1CCN(Cc1cccc(F)c1)C2,?,?,10µM*,-1.4%,12.5%,11.5%,-18.6%
Cc1cc2nc(-c3cccc(NC(=O)COc4ccc(C(C)C)cc4)c3)oc2cc1C,nt,nt,nt,nt,28.3%,?,?
COc1cccc(-c2noc(Nc3ccc(OC)c(OC)c3)n2)c1,?,?,2µM*,?,?,18.6%,3.94µM*
CCOc1ccc(-c2cc3c(=O)n(CCNC(=O)c4cccc(N(C)C)c4)ccn3n2)cc1,-24.1%,?,2.51µM*,-27.7%,28.8%,?,3.94µM*
SMILES,3T3 cytotox,HEK293 tox,FLuc inh-1,NPR1 antag,FLuc SDR -ATP,FLuc SDR ATP,FLuc inh-2
O=C1N(c2cccc(F)c2)C(c2ccccc2)C12CCN(Cc1cccc(F)c1O)CC2 (stereo unspecified),-37.7%,?,nt,nt,nt,nt,nt
Cc1nn2c(c1-c1ccccc1Oc1ccccc1)N(CC1CCOCC1)CCC2,?,?,i,-15.8%[70.6 µM],nt,nt,nt
O=C(O)CN1CCCc2nc(-c3ccccc3)ncc2C1=O,i,i,i,4.6%,nt,nt,nt
O=C(NCCc1ccccc1F)c1ccc2nccn2c1,2.1%[138 µM],-4.3%[172 µM],nt,nt,nt,nt,nt
CC(C)CNC(=O)N1CCC(F)(C(=O)NCc2ccccc2)CC1,-29.4%,4.9%,nt,nt,nt,nt,nt
COc1ccc(CCC(=O)N2CCC3(CC2)NC(=O)N(c2cccc(F)c2)N3)cc1,?,?,i,5.1%,nt,nt,nt
Cc1ccc(C2=CC(c3ccccc3F)n3c(nc4ccccc43)N2)cc1C (stereo unspecified),nt,nt,nt,nt,?,?,3.13µM*
COCc1nc(-c2ccc(OC3CCN(C(=O)c4sc(C)nc4C)C3)cc2)no1 (stereo unspecified),-20.2%,?,i,-14.7%,nt,nt,nt
O=C(Nc1ccc(-c2nc3ccccc3s2)cc1)c1c(F)c(F)c(F)c(F)c1F,nt,nt,nt,nt,13.2%,9.8%,4.8%
O=C(NC1CCCC1)O[C@H]1COCCN(c2nc3ccccc3o2)C1,-10.8%[138 µM],-0.6%[172 µM],i,-0.7%[70.6 µM],nt,nt,nt
O=C(O)c1ccccc1-c1noc(-c2ccccc2F)n1,nt,nt,nt,nt,27.5%,?,?
COCCN1CCCCCC(O)c2cc(C(=O)NCCCN3CCCC3=O)ccc21 (stereo unspecified),-5.3%,-4.2%,i,1.1%,nt,nt,nt
COc1ccccc1Nc1ccnc(N2CCC[C@H]2C(=O)NCCc2ccccc2F)n1,-19.1%,?,nt,nt,nt,nt,nt
CCCc1nn2cc(-c3ccc(C)c(C)c3)nc2s1,nt,nt,nt,nt,?,?,0.624µM*
CCC(=O)Nc1ccc2nnc(-c3ccc(C(=O)Nc4ccc5c(c4)OCCO5)cc3)n2c1,i,?,14.1µM*,-17.5%,21.0%,?,?
COCc1nc(CCNC(=O)c2noc(C)c2Cc2c(C)noc2C)no1,-18.6%,1.6%,nt,nt,nt,nt,nt

# Compound activity as filed in PubChem BioAssay.
